Experimental findings from PubChem BioAssay (Tox21) are described below.

Structures are written as SMILES. Results filed as inconclusive are left out. Unmarked numbers belong to inactive results. Calls of active or inactive are those of the source. Calls come from the whole dose curve; as a rule, active = well fitted cell-killing curve with a large enough effect in the repeat runs; inconclusive = weak or mixed curves, or effect the other way; inactive = flat fitted curve, though single readings scatter.

The nature of assay [1]: cAMP Responsive Elements (CRE) small molecule antagonists, cell-based qHTS assay: qHTS cell viability counter screen (AID 2060913). Note: nearly all actives have a fitted effect of over 40% in size. The gist of the method: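 Steps: cells plated and held 18 hrs at 37 C/5% CO2; compounds and NKH477 (0.25 uM final) added; 3 hrs incubation; reporter substrate read; CellTiter-Glo added to measure cytotoxicity by luminescence.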
(Quantitative high-throughput screening tests each substance at several concentrations.)

The nature of assay [2]: cAMP Responsive Elements (CRE) small molecule agonists, cell-based qHTS assay: qHTS cell viability counter screen (AID 2060914). Note: nearly all actives have a fitted effect of over 50% in size. In short, it runs like this: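 Luminescence read-out (CellTiter-Glo, 30 min RT) of ATP-based viability in CRE-bla HEK 293T cells, run in the same wells as the β-lactamase reporter assay after 3 h compound treatment at 37 °C.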
% is set by controls: 0 for no effect and ±100 for the full control effect; potency is the fitted concentration of half-maximal effect.

For the compound `CCCC(=O)C(CC)Sc1ccoc1C` (stereo not given), the Potency result in assay [1] and in assay [2] was “inactive” in each case.

With `OC(CCN1CCCC1)(c1ccccc1)C1CCCCC1` (stereo not given), the Potency result in assay [1] and in assay [2] was “inactive” throughout.

Take `COc1cccc2sc(N)nc12`: the Potency result in assay [1] and in assay [2] was “inactive” each time.

As to `Cc1cccc(C)c1NC(=O)c1ccc(N)cc1`, the Potency result in assay [1] and in assay [2] was “inactive” each time.

As for `CO[Si](CCCCl)(OC)OC`, the Potency entry in assay [1] and in assay [2] was “inactive” each time.

As for `COc1ccc(-n2nc(CCC(=O)N(C)O)cc2-c2ccc(Cl)cc2)cc1`, the Potency result in assay [1] and in assay [2] was “inactive” each time.

Consider `CCCCCCCCCCCCC(=O)O`, for which the Potency entry in assay [1] and in assay [2] was “inactive” each time.

Take `Cc1cccc2n[nH]nc12`: the Potency entry in assay [1] and in assay [2] was “inactive” in each case.

As to `COc1ccc(S(=O)(=O)N2c3ccc(Cl)cc3[C@@](O)(c3ccccc3Cl)[C@H]2C(=O)N2CCC[C@@H]2C(N)=O)cc1OC`, the Potency result in assay [1] and in assay [2] was “inactive” each time.

`C[C@@H](Oc1ccc(CNC(=O)c2cccnc2Oc2ccc3c(c2)OCO3)c(F)c1)C(=O)O`: the Potency in assay [1] was 13.7 µM (active). In addition, in assay [2], the Potency result was “inactive”.

As to `CN(C)CCCN1c2ccccc2Sc2ccc(C(F)(F)F)cc21`, the Potency entry in assay [1] and in assay [2] was “inactive” in each case.

Take `C=CCOc1cc(Cl)ccc1C(=O)NCCN(CC)CC`: the Potency entry in assay [1] and in assay [2] was “inactive” each time.

For the compound `CC(C)(C)C(=O)OCOP(=O)(COCCn1cnc2c(N)ncnc21)OCOC(=O)C(C)(C)C`, the Potency result in assay [1] and in assay [2] was “inactive” each time.

For the compound `CC(Oc1cc(Cl)ccc1Cl)C(=O)O` (stereo not given), the Potency entry in assay [1] and in assay [2] was “inactive” throughout.

Turning to `CC1(C)O[C@@H]2C[C@H]3[C@@H]4CCC5=CC(=O)C=C[C@]5(C)[C@H]4[C@@H](O)C[C@]3(C)[C@]2(C(=O)CO)O1`, the Potency entry in assay [1] and in assay [2] was “inactive” throughout.

As for `COc1ccccc1Oc1c(NS(=O)(=O)c2ccc(C(C)(C)C)cc2)nc(-c2ncccn2)nc1OCCO`, the Potency result in assay [1] and in assay [2] was “inactive” each time.

As for `C/C(CC(C)C)=N\O`, the Potency result in assay [1] and in assay [2] was “inactive” throughout.

Take `CCCCCCCCCCCCCCCCI`: in assay [1], the viability change, negative = cytotoxic was 12.3% [at 18.9 µM]. Moreover, in assay [2], the activity change, negative = cytotoxicity was -9.53% [at 18.9 µM].

On to `c1ccc(C[n+]2cccc3ccccc32)cc1`, for which the Potency entry in assay [1] and in assay [2] was “inactive” throughout.

`C=C[Si](C)(C)O[Si](C)(C)C=C`: the Potency result in assay [1] and in assay [2] was “inactive” in each case.

Regarding `CCCCCCCCCCCCCC[n+]1ccccc1`, the Potency in assay [1] was 48.6 µM (active); in assay [2], 61.1 µM (active).

Consider `CC(Oc1c(Cl)cccc1Cl)C1=NCCN1` (stereo not given), for which the Potency entry in assay [1] and in assay [2] was “inactive” in each case.

`C=C(C)C(=O)OCCC(F)(F)C(F)(F)C(F)(F)C(F)(F)C(F)(F)C(F)(F)F`: the Potency entry in assay [1] and in assay [2] was “inactive” each time.

On to `Cc1cccc2ccccc12`, for which the Potency result in assay [1] and in assay [2] was “inactive” throughout.

For `c1ccc(B(c2ccccc2)c2ccccc2)cc1`, the Potency entry in assay [1] and in assay [2] was “inactive” each time.

Take `O=C=NCCCCCCN=C=O`: the Potency entry in assay [1] and in assay [2] was “inactive” each time.

On to `CC(=O)/C(C)=C/C1C(C)=CCCC1(C)C` (stereo not given), for which the Potency result in assay [1] and in assay [2] was “inactive” throughout.

Consider `CCCCCC(=O)OCC`, for which the Potency result in assay [1] and in assay [2] was “inactive” throughout.

On to `CC(C)=CCC/C(C)=C/C=O`, for which the Potency result in assay [1] and in assay [2] was “inactive” throughout.

For the compound `Cc1ccc([N+](=O)[O-])cc1S(=O)(=O)O`, the Potency entry in assay [1] and in assay [2] was “inactive” each time.

For the compound `Cc1ccc2sc3cccc(C)c3c2c1`, the Potency result in assay [1] and in assay [2] was “inactive” throughout.

For `O=S(=O)(Oc1ccc(Cl)cc1Cl)c1ccccc1`, the Potency result in assay [1] and in assay [2] was “inactive” each time.

As for `CC(C)Nc1cccnc1N1CCN(C(=O)c2cc3cc(NS(C)(=O)=O)ccc3[nH]2)CC1`, the Potency result in assay [1] and in assay [2] was “inactive” each time.

In the case of `C=C(C)C1CC=C(C)C(=O)C1` (stereo not given), the Potency entry in assay [1] and in assay [2] was “inactive” in each case.

In the case of `CCCCCCCOC(=O)CCC`, the Potency entry in assay [1] and in assay [2] was “inactive” each time.

Turning to `C=CC(=O)O[C@H]1C[C@@H]2CC[C@@]1(C)C2(C)C`, the Potency result in assay [1] and in assay [2] was “inactive” throughout.

Take `OCC(CO)N[C@H]1C[C@](O)(CO)[C@@H](O)[C@H](O)[C@H]1O`: the Potency entry in assay [1] and in assay [2] was “inactive” throughout.

As to `CCCCCCCCS(=O)(=O)O`, the Potency entry in assay [1] and in assay [2] was “inactive” throughout.

As to `CCS(=O)(=O)CCn1c([N+](=O)[O-])cnc1C`, the Potency entry in assay [1] and in assay [2] was “inactive” each time.

As to `COc1cc(OC)c2ccc(=O)oc2c1`, the Potency entry in assay [1] and in assay [2] was “inactive” each time.

On to `Cn1c([N+](=O)[O-])cnc1COC(N)=O`, for which the Potency entry in assay [1] and in assay [2] was “inactive” each time.

As to `O=CC(=O)c1ccccc1`, the Potency result in assay [1] and in assay [2] was “inactive” each time.

Take `O=[N+]([O-])c1ccc(/C=C/c2ccc([N+](=O)[O-])cc2S(=O)(=O)O)c(S(=O)(=O)O)c1`: the Potency result in assay [1] and in assay [2] was “inactive” each time.

As to `CC(C)[N+](C)(CCOC(=O)C1c2ccccc2Oc2ccccc21)C(C)C`, the Potency entry in assay [1] and in assay [2] was “inactive” throughout.

On to `CCn1cc(C(=O)O)c(=O)c2cc(F)c(N3CCNC(C)C3)c(F)c21` (stereo not given), for which the Potency result in assay [1] and in assay [2] was “inactive” each time.
